# Source: PubChem BioAssay (NCI)
# Compounds without any hit were thinned out: in the full panel of roughly 83,000, 20% have a hit.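 Plates (96-well) were seeded with cells, treated with compound at one concentration, and incubated for 48 hours before percent growth was determined.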 Values without a mark were called inactive. Calls of active or inactive are those of the source.
# Test system: MDA-MB-468 breast
# Experiment: NCI-60 one-dose screen, 48 h (100 = growth as untreated, 0 = no growth, -100 = all killed)
# Conditions: 10 µM
# Experimental: Growth inhibition of the MDA-MB-468 human Breast tumor cell line is measured as a screen for anti-cancer activity. Cells are grown in 96 well plates and exposed to the test compound for 48 hours. Compounds are tested at a single concentration, which is 10^-5 M for most compounds. The reported endpoint is percent growth (GI% or GIPRCNT), where numbers from 0 - 100% represent growth inhibition, and numbers from -100% - 0 represent cell death. For example, a value of 40 represents 60% growth inhibition. A value of 0 means no net growth occurred over the course of the experiment. A value of -40 indicates 40% of cells at the beginning of the experiment died by the end of the experiment. A value of -100 means all cells are dead at the end of the experiment.
# NCI-60 Human Tumor Cell Lines Screen was performed using the standard one-dose NCI protocol, which is described in more detail at https://dtp.cancer.gov/discovery_development/nci-60/default.htm.
# Compounds with GIPRCNT values below 10 were considered active. Activity score was based on GIPRCNT using the following formula: […]
# Score is 0 for GIPRCNT values of 100 or above, 50 for GIPRCNT values of 0, and 100 for GIPRCNT values of -100.
row,SMILES,growth
1,CCCCOc1ccc(Nc2nc3ccccc3nc2Nc2ccc(OCCCC)cc2)cc1,73.8%
2,O=C(CNc1nc(-c2ccccc2)cs1)Nc1cccc(Cl)c1,10.7%
3,COc1cc2c(c(OC)c1OC)C(=O)CC(c1cccc(NC(=O)c3cccc(N)c3)c1)O2 (stereo not given),65.6%
4,O=C(O)CCCCCCCCCCN1C(=O)/C(=C/c2cnc(-c3ccccc3)s2)SC1=S,90.9%
5,O=C(CNc1nc(-c2ccccc2)cs1)Nc1ccc([N+](=O)[O-])cc1Cl,-30.3% (active)
6,COc1cc(/C=C/C(=O)c2ccc(NC(=O)CN3C(=O)NC(C)(c4ccccc4)C3=O)cc2)cc(OC)c1OC (stereo not given),-23.1% (active)
7,Cc1ccc([N+](=O)[O-])c(C(=O)Nc2ccc(-c3ccc4c(c3)NC(=O)/C4=C\c3ccc[nH]3)cc2)c1,-28.9% (active)
8,O=C(CSc1nnc(-c2c[nH]c3ccccc23)n1-c1ccccc1)c1ccc(Br)cc1,22%
9,CC1=C2C(=C[C@@](C)(COCOCCCl)[C@@H]2O)C(=O)[C@](C)(O)C12CC2,-89.9% (active)
10,CN1CCN(c2ccc(Nc3nc(NCCCNC(=O)C4CCCCC4)c4sccc4n3)cc2)CC1,49.1%
11,Cc1ccc(/C(CSc2nnc(-c3c[nH]c4ccccc34)n2-c2ccccc2)=N/O)cc1,-88.8% (active)
12,C=C1CCC2C3(C)COC(c4ccccc4F)OC3CCC2(C)C1C/C=C1/C(=O)OCC1O (stereo not given),-22.6% (active)
13,O=c1[nH]c2ccccc2cc1CSc1ccc(Nc2nccc(-c3ccc(C(F)(F)F)cc3)n2)cc1,-17.5% (active)
14,C=CCn1c(SCC(=O)Nc2ccc(C(=O)/C=C/c3ccccc3)cc2)nnc1-c1c[nH]c2ccccc12,-7.8% (active)
15,COc1ccc(-c2ccc(/C=N/NC(=O)c3[nH]c4ccc(Br)cc4c3-c3ccccc3)s2)cc1,76.6%
16,N#Cc1c(Cl)nc(SCc2ccc(F)cc2)nc1-c1ccc(F)cc1,112%
17,COc1ccc(C(=O)Nc2sc3c(c2C#N)CCC(=O)C3)cc1C(F)(F)F,-38.9% (active)
18,O=C(N/N=C/c1ccc(-c2cccc([N+](=O)[O-])c2)o1)c1[nH]c2ccc(Br)cc2c1-c1ccccc1,-3.87% (active)
19,O/N=C(\CSc1nnc(-c2c[nH]c3ccccc23)n1-c1ccccc1)c1ccc(Cl)cc1,-85.1% (active)
20,COc1ccc([C@H]2C(C(=O)c3ccc(Cl)cc3)C3(N[C@@H]2c2ccccc2)C(=O)Nc2ccc(Br)cc23)cc1 (stereo not given in full),-7.76% (active)

row,SMILES,growth
1,CC(=C(c1ccc(OCCN2CCCCC2)cc1)c1ccc(OCCN2CCCCC2)cc1)c1ccccc1,37.4%
2,Cc1ccc(C(=O)N/C(=C2/OCCN2C)[P+](c2ccccc2)(c2ccccc2)c2ccccc2)cc1,-13.3% (active)
3,Cc1nc(Nc2nc(C)c3ccc(OCCN4CCOCC4)cc3n2)[nH]c(=O)c1C,-72.8% (active)
4,O=C(Nc1nc2ccc([N+](=O)[O-])cc2s1)Nc1cc(Cl)ccc1I,-43.5% (active)
5,CN(C)CCNC(=O)OCCCCOc1cc(O)c2c(=O)cc(-c3ccccc3)oc2c1,-81.1% (active)
6,NS(=O)(=O)c1ccc(NC(=O)CSc2ccc(-c3ccc(Cl)cc3)nn2)c(Br)c1,-3.52% (active)
7,COc1cc(NC(=O)CSc2nnc(-c3ccc4nc(-c5ccc(Cl)cc5)[nH]c4c3)o2)cc(OC)c1OC,58.3%
8,CC1(C)CC[C@]2(C(=O)NCCCNCCCCNCCCN)CC[C@]3(C)C(=CC[C@@H]4[C@@]5(C)Cc6c([nH]c7ccccc67)C(C)(C)[C@@H]5CC[C@]43C)[C@H]2C1,75.3%
9,CC(=O)Nc1nc(-c2ccc(N3CCN(C)CC3)c(NS(=O)(=O)c3ccc(C(F)(F)F)cc3)c2)cs1,-29.3% (active)
10,CCCn1c(=O)c2[nH]c(-c3ccc(OCc4nc5ccc(C(F)(F)F)cc5[nH]4)cc3)nc2n(CCC)c1=O,30.8%
11,N#Cc1c(NC(=O)c2cccc(C(F)(F)F)c2)sc2c1CCC(O)=C2,-18.6% (active)
12,Cc1ccc(-c2cc(C(=O)N=Nc3c(O)[nH]c4ccc(Br)cc34)c3ccccc3n2)cc1,31.2%
13,O=c1[nH]c2ccccc2cc1CSc1ccc(Nc2nccc(-c3ccc4c(c3)OCO4)n2)cc1,72.5%
14,O=C(CSc1ccc(-c2ccc(Cl)cc2)nn1)Nc1ccc(Cl)c(C(F)(F)F)c1,16.5%
15,CC1=C(C(=O)OC(C)C)C(c2ccc(O)cc2)NC(=S)N1 (stereo not given),99%
16,O=c1[nH]c2ccc(Cl)cc2cc1CSc1ccc(Nc2nccc(-c3ccc(Cl)cc3)n2)cc1,-20.1% (active)
17,Cc1ccc2nc(COc3ccc(C(=O)NNC(=S)NC(=O)c4ccccc4)cc3)[nH]c2c1,55.6%
18,COc1ccc(N2N=C(c3ccc4c(c3)OCCO4)CC2c2cccc(NC(=O)CCCNS(=O)(=O)c3ccc(F)cc3)c2)cc1 (stereo not given),60.8%
19,Cc1ccc(C(C)C)cc1NC(=O)c1ccccc1N(C)C,71.9%
20,COc1ccc2[nH]c(O)c(N=NC(=O)COc3ccc(NC(=O)Nc4ccc(Cl)cc4)cc3)c2c1,-52.3% (active)
